Molecules are shown by their SMILES. The panel holds about 79,000 compounds, 15% with a hit somewhere; the sample as a whole holds those more often. A number with no mark means an inactive call. Activity calls are given as the source filed them. Rule as the data show it: active = growth inhibition above about 70%; inactive = the rest.

This passage reports growth inhibition results from PubChem BioAssay (NCI).

A short description of assay [1]: NCI Yeast Anticancer Drug Screen. Data for the rad50 strain (AID 155).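 Also: 0% = growth of vehicle-only cultures of the same strain.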 Particulars: S. cerevisiae rad50 strain growth inhibition, stronger effect = higher value. The essentials: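 Compounds were tested on a yeast strain with an engineered DNA damage repair alteration; the reported value is growth inhibition normalised to vehicle treatment.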
A short description of assay [2]: NCI Yeast Anticancer Drug Screen. Data for the mec2-1 strain (AID 157). Particulars: S. cerevisiae mec2-1 strain, stronger effect = higher value. The procedure, abridged: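 Cells of the genetically defined mec2-1 yeast strain are incubated with test compound. Inhibition of growth is calculated against vehicle-treated controls.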
Assay [3] in a line: NCI Yeast Anticancer Drug Screen. Data for the sgs1 mgt1 strain (AID 161).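 Also: 0% = growth of cultures given vehicle only.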 Particulars: S. cerevisiae sgs1 mgt1 strain, stronger effect = higher value. The procedure, abridged: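 Read-out: growth inhibition vs vehicle controls. Cells: mutant yeast strain deficient in DNA damage repair.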
Assay [4] can be described thus: NCI Yeast Anticancer Drug Screen. Data for the cln2 rad14 strain (AID 165).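 Also: 0% = growth equal to vehicle treated cultures.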 As to conditions: S. cerevisiae cln2 rad14 strain, stronger effect = higher value. The procedure, abridged: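 The screen exposed genetically defined yeast (cln2 rad14) to test compounds and scored growth inhibition relative to vehicle-treated controls.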
Assay [5] in a line: NCI Yeast Anticancer Drug Screen. Data for the bub3 strain (AID 167). Particulars: S. cerevisiae bub3 mutant strain, stronger effect = higher value. The essentials:
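Growth of a checkpoint-deficient yeast mutant is measured after compound exposure. Values represent inhibition relative to vehicle.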

A short description of assay [6]: NCI Yeast Anticancer Drug Screen. Data for the mlh1 rad18 strain (AID 175). Particulars: S. cerevisiae mlh1 rad18 strain growth inhibition, stronger effect = higher value. The procedure, abridged: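 Compound-treated yeast growth, normalised to vehicle controls. Strain bears defined DNA repair mutations.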
Setting [7] is: at 5.0 µM (retest, dose inferred, filed as 0.5).
Where [8] appears, read: at 50.0 µM (retest, dose inferred, filed as 5.0).

With `C(=[CH]/[Sn]([c]1ccccc1)([c]1ccccc1)[c]1ccccc1)/c1ccccc1`, the growth inhibition in assay [1] (setting [7]) is 96% (active); in assay [1] (setting [8]) it was 88% (active); in assay [1] (at 50.0 µM), 94.8% (active); in assay [2] (setting [7]) it was 95% (active); in assay [2] (setting [8]), 94% (active); in assay [2] (at 50.0 µM) it was 98.4% (active). Besides, the growth inhibition in assay [3] (setting [7]) was 98% (active); in assay [3] (setting [8]), 92% (active); in assay [3] (at 50.0 µM) it was 96.2% (active); in assay [4] (setting [7]) it was 92% (active); in assay [4] (setting [8]), 86% (active); in assay [4] (at 50.0 µM) it was 95% (active). Besides, the growth inhibition was 97% (active) in assay [5] (setting [7]); 85% (active) in assay [5] (setting [8]); 99.2% (active) in assay [5] (at 50.0 µM); 97% (active) in assay [6] (setting [7]); 84% (active) in assay [6] (setting [8]); 94.1% (active) in assay [6] (at 50.0 µM).

As to `c1ccc(CCNCc2ccco2)nc1`, the growth inhibition in assay [1] (setting [7]) was -2%; in assay [1] (setting [8]), -5%; in assay [1] (at 50.0 µM), 42.5%; in assay [2] (setting [7]) it was -7%; in assay [2] (setting [8]), -20%; in assay [2] (at 50.0 µM) it was 0.6%. For the same compound, the growth inhibition in assay [3] (setting [7]) was -7%; in assay [3] (setting [8]), -26%; in assay [3] (at 50.0 µM), -21.2%; in assay [4] (setting [7]), -18%; in assay [4] (setting [8]), -91%; in assay [4] (at 50.0 µM) it was 23.6%. For the same compound, the growth inhibition in assay [5] (setting [7]) is 3%; in assay [5] (setting [8]), -2%; in assay [5] (at 50.0 µM), -24.3%; in assay [6] (setting [7]), -7%; in assay [6] (setting [8]) it was -3%; in assay [6] (at 50.0 µM) it was 7.7%.

Regarding `CC(=O)NC1C(=O)CC(c2ccccc2)N(C)C1c1ccccc1` (stereo not given), the growth inhibition is 2% in assay [1] (setting [7]); 2% in assay [1] (setting [8]); 7.55% in assay [1] (at 50.0 µM); 2% in assay [2] (setting [7]); 6% in assay [2] (setting [8]); 6.55% in assay [2] (at 50.0 µM). The growth inhibition in assay [3] (setting [7]) is -2%; in assay [3] (setting [8]), 1%; in assay [3] (at 50.0 µM), 25.3%; in assay [4] (setting [7]), 4%; in assay [4] (setting [8]), 0%; in assay [4] (at 50.0 µM) it was 36.1%. In addition, the growth inhibition in assay [5] (setting [7]) is 2%; in assay [5] (setting [8]), 3%; in assay [5] (at 50.0 µM) it was 18%; in assay [6] (setting [7]) it was 1%; in assay [6] (setting [8]), -7%; in assay [6] (at 50.0 µM) it was 31.7%.

As for `O=C1OC(=O)C2C1C1(c3ccccc3)OC2(c2ccccc2)c2c(Br)c(Br)c(Br)c(Br)c21` (stereo not given), the growth inhibition in assay [1] (setting [7]) was 23%; in assay [1] (setting [8]), 99% (active); in assay [1] (at 50.0 µM) it was 98.8% (active); in assay [2] (setting [7]), 25%; in assay [2] (setting [8]), 100% (active); in assay [2] (at 50.0 µM), 99.4% (active). Besides, the growth inhibition in assay [3] (setting [7]) is 15%; in assay [3] (setting [8]), 99% (active); in assay [3] (at 50.0 µM), 99.2% (active); in assay [4] (setting [7]) it was 18%; in assay [4] (setting [8]) it was 99% (active); in assay [4] (at 50.0 µM), 98.6% (active). Also, the growth inhibition is 2% in assay [5] (setting [7]); 99% (active) in assay [5] (setting [8]); 98.7% (active) in assay [5] (at 50.0 µM); 38% in assay [6] (setting [7]); 99% (active) in assay [6] (setting [8]); 98.2% (active) in assay [6] (at 50.0 µM).

For the compound `COc1ccc(NC(=S)N/N=C/c2cccc(C)n2)cc1`, the growth inhibition in assay [1] (setting [7]) is 8%; in assay [1] (setting [8]), 98% (active); in assay [1] (at 50.0 µM), 67.4%; in assay [2] (setting [7]) it was 0%; in assay [2] (setting [8]) it was 94% (active); in assay [2] (at 50.0 µM) it was 82.5% (active). For the same compound, the growth inhibition is 13% in assay [3] (setting [7]); 90% (active) in assay [3] (setting [8]); 86.5% (active) in assay [3] (at 50.0 µM); 23% in assay [4] (setting [7]); 88% (active) in assay [4] (setting [8]); 83.3% (active) in assay [4] (at 50.0 µM). For the same compound, the growth inhibition in assay [5] (setting [7]) was -22%; in assay [5] (setting [8]), 85% (active); in assay [5] (at 50.0 µM), 85.9% (active); in assay [6] (setting [7]), 10%; in assay [6] (setting [8]), 95% (active); in assay [6] (at 50.0 µM) it was 89.4% (active).

For the compound `NC(CCl)=NCC1C2CC3CC(C2)CC1C3` (stereo not given), the growth inhibition in assay [1] (setting [7]) was 14%; in assay [1] (setting [8]) it was 99% (active); in assay [1] (at 50.0 µM) it was 87.9% (active); in assay [2] (setting [7]) it was 11%; in assay [2] (setting [8]), 99% (active); in assay [2] (at 50.0 µM), 90.2% (active). The growth inhibition was 11% in assay [3] (setting [7]); 99% (active) in assay [3] (setting [8]); 90.8% (active) in assay [3] (at 50.0 µM); -3% in assay [4] (setting [7]); 99% (active) in assay [4] (setting [8]); 84.5% (active) in assay [4] (at 50.0 µM). Moreover, the growth inhibition is 10% in assay [5] (setting [7]); 98% (active) in assay [5] (setting [8]); 89.2% (active) in assay [5] (at 50.0 µM); 19% in assay [6] (setting [7]); 99% (active) in assay [6] (setting [8]); 89.9% (active) in assay [6] (at 50.0 µM).

For the compound `O=C(c1ccc(F)cc1)c1ccc(Cl)cc1Cl`, the growth inhibition was 96% (active) in assay [1] (setting [7]); 98% (active) in assay [1] (setting [8]); 97% (active) in assay [1] (at 50.0 µM); 100% (active) in assay [2] (setting [7]); 99% (active) in assay [2] (setting [8]); 98.7% (active) in assay [2] (at 50.0 µM). For the same compound, the growth inhibition in assay [3] (setting [7]) was 100% (active); in assay [3] (setting [8]), 99% (active); in assay [3] (at 50.0 µM), 93.5% (active); in assay [4] (setting [7]), 99% (active); in assay [4] (setting [8]), 100% (active); in assay [4] (at 50.0 µM) it was 98.2% (active). The growth inhibition in assay [5] (setting [7]) is 99% (active); in assay [5] (setting [8]) it was 100% (active); in assay [5] (at 50.0 µM), 98.9% (active); in assay [6] (setting [7]) it was 99% (active); in assay [6] (setting [8]), 99% (active); in assay [6] (at 50.0 µM), 99.2% (active).

Regarding `Cc1c(-c2ccc(C(=N)N)cc2)oc(-c2ccc(C(=N)N)cc2)c1C`, the growth inhibition in assay [1] (setting [7]) is 88% (active); in assay [1] (setting [8]) it was 98% (active); in assay [1] (at 50.0 µM), 89% (active); in assay [2] (setting [7]), 84% (active); in assay [2] (setting [8]) it was 98% (active); in assay [2] (at 50.0 µM) it was 90% (active). The growth inhibition in assay [3] (setting [7]) is 92% (active); in assay [3] (setting [8]), 99% (active); in assay [3] (at 50.0 µM), 88.1% (active); in assay [4] (setting [7]) it was 80% (active); in assay [4] (setting [8]), 96% (active); in assay [4] (at 50.0 µM), 89% (active). The growth inhibition is 87% (active) in assay [5] (setting [7]); 99% (active) in assay [5] (setting [8]); 86% (active) in assay [5] (at 50.0 µM); 90% (active) in assay [6] (setting [7]); 97% (active) in assay [6] (setting [8]); 84.5% (active) in assay [6] (at 50.0 µM).

As to `CCCN(CCC)CCNc1ccc(C)c2sc3ccccc3c(=O)c12`, the growth inhibition in assay [1] (setting [7]) is 19%; in assay [1] (setting [8]), 99% (active); in assay [1] (at 50.0 µM), 99.7% (active); in assay [2] (setting [7]), 4%; in assay [2] (setting [8]), 100% (active); in assay [2] (at 50.0 µM), 99.7% (active). The growth inhibition is 42% in assay [3] (setting [7]); 100% (active) in assay [3] (setting [8]); 99.5% (active) in assay [3] (at 50.0 µM); 19% in assay [4] (setting [7]); 99% (active) in assay [4] (setting [8]); 99.5% (active) in assay [4] (at 50.0 µM). Besides, the growth inhibition in assay [5] (setting [7]) is 35%; in assay [5] (setting [8]) it was 99% (active); in assay [5] (at 50.0 µM), 99.4% (active); in assay [6] (setting [7]) it was 31%; in assay [6] (setting [8]), 99% (active); in assay [6] (at 50.0 µM) it was 99.5% (active).

On to `O=[N+]([O-])c1c(Br)ncn1Cc1ccccc1`, for which the growth inhibition was 26% in assay [1] (setting [7]); 92% (active) in assay [1] (setting [8]); 68.8% in assay [1] (at 50.0 µM); 22% in assay [2] (setting [7]); 98% (active) in assay [2] (setting [8]); 8.25% in assay [2] (at 50.0 µM). Further, the growth inhibition is 14% in assay [3] (setting [7]); 90% (active) in assay [3] (setting [8]); 22.4% in assay [3] (at 50.0 µM); 21% in assay [4] (setting [7]); 99% (active) in assay [4] (setting [8]); 7.5% in assay [4] (at 50.0 µM). The growth inhibition in assay [5] (setting [7]) was 35%; in assay [5] (setting [8]) it was 99% (active); in assay [5] (at 50.0 µM) it was -4.85%; in assay [6] (setting [7]) it was 49%; in assay [6] (setting [8]), 94% (active); in assay [6] (at 50.0 µM), 38.4%.
